Bead autofluor: compound fluorescence in toxin protease inhibitor counterscreen | 360,000 tested, 3.1% active | compound autofluorescence counterscreen, microsphere flow cytometry; hits give high values | fluorescence intensity (concentration not given with the values) | AID 624483; in the data active means fluorescence intensity above about 16000; inconclusive means no clear call, values can overlap the other calls
Vc quorum ag: induces V. cholerae light production without autoinducers | activation, % at 18.7 µM | V. cholerae BH1578 lux reporter, luminescence, 6 h | 350,000 tested, 0.16% active; in the data active means activation mostly above about 9.7%, no sharp cut-off; inconclusive means no clear call, values can overlap the other calls; inactive means mostly below about 3.7%
BoNT A protease: blocks Botulinum neurotoxin A light chain protease | multiplex microsphere protease substrate cleavage, flow cytometry | inhibition, % at 10 µM | 360,000 tested, 0.17% active | AID 588499; further: plate controls were buffer without enzyme for full effect and enzyme alone for no effect
BJeLR lethal: BJeLR cell viability loss; BJeLR (HRASV12) viability, CellTiter-Glo ATP luminescence, 48 h; inhibition, % (test concentration not listed); 300,000 tested, 0.17% active; AID 1554; in the data active means inhibition above about 50%; inconclusive means no clear call, values can overlap the other calls
Anthrax LF inh2: blocks Bacillus anthracis lethal factor protease; P15917; multiplex microsphere protease cleavage assay, LF; inhibition, % at 10 µM; 360,000 tested, 0.12% active; further: plate controls were buffer without enzyme for full effect and enzyme alone for no effect
BoNT-F LC inh: inhibitors of Botulinum neurotoxin F light chain protease; Multiplex microsphere protease cleavage assay, flow cytometry; inhibition, % at 10 µM; 360,000 tested, 0.22% active; AID 588497; in the data active means inhibition above about 35%, passing the limit was not always enough; inconclusive means no clear call, values can overlap the other calls; further: plate controls were buffer without enzyme for full effect and enzyme alone for no effect
* = called active by the depositor; i = inactive; ? = inconclusive; · = no result shown. This is a sample that favours compounds with a hit; in the whole collection about 3.7% have one here. Unless noted, no stated cut-off is given here; in the data, active means inhibition above about 30%; inconclusive means no clear call, values can overlap the other calls; inactive means below that.

SMILES	Bead autofluor	Vc quorum ag	BoNT A protease	BJeLR lethal	Anthrax LF inh2	BoNT-F LC inh
COC(=O)[C@]12CCCCC=C1N(CCC1=CCCCC1)C(=O)[C@H](CC(=O)NCCCCc1ccccc1)C2	4462	·	0	·	-1	-8
CCN1CCC(NC(=O)c2cc(OC)c(OC)cc2OC)CC1	21698*	-1	?	-5	0	-6
O=C(Nc1cccnc1)c1cc(-c2cccnc2)nc2ccc(Br)cc12	21271*	-1	4	2	2	2
O=C(NCc1ccc(F)cc1)N1CCN(S(=O)(=O)c2ccccc2F)CC1	3663	i	-1	8	6	2
CC(=O)N1CCOC12CCN(Cc1ccccc1)CC2	4082	-11	0	·	-1	-1
CCc1ccccc1NC(=O)Cn1nnc(-c2cccnc2)n1	22832*	i	0	-1	-1	2
Cc1ccc(S(=O)(=O)N2CCN(C(=O)N3CCOCC3)CC2)cc1C	4030	-1	0	-5	-4	15
CCOc1cc(C2C(C(=O)OC)=CN(Cc3ccc(Cl)cc3)C=C2C(=O)OC)ccc1O	3776	i	4	0	-8	48*
COc1cc([C@@H]2c3cc4c(cc3[C@@H](O[C@@H]3O[C@@H]5CO[C@@H](C)O[C@H]5[C@H](O)[C@H]3O)[C@H]3COC(=O)[C@H]23)OCO4)cc(OC)c1O	5930	0	0	11	-2	-6
O=C(O)c1cc2cc(Cl)ccc2oc1=O	22395*	i	1	-5	-2	3
CCC(CC)=N/N=C/c1c(O)n(CC)c2cc(C3=NNC(=O)CC3)ccc12	4857	i	0	2	-3	-13
COc1cc(OC)cc(C(=O)Nc2ccc(S(=O)(=O)N(C)C)cc2)c1	19847*	1	1	-4	-2	-2
Cc1c(CN(C)C(=O)C2CCC(=O)N(Cc3ccccc3F)C2)[nH]c2ccccc12 (configuration not stated)	3665	i	0	·	-7	-3
CC(=O)NCCn1c(SCC(=O)NCC2CCCO2)nc2ccccc2c1=O (configuration not stated)	22103*	i	-1	4	-2	-4
Cc1cccc(C(=O)NCc2nnc(SCC(=O)NC3CCCC3)n2C)c1	5625	0	-1	-8	-4	-2
CCNC(=O)C1(C)CCCN(C(=O)c2cc(-c3cccs3)oc2C)C1 (configuration not stated)	3106	0	0	·	-2	5
Cc1ccc(N2CC(O)Cn3c2nc2c3c(=O)[nH]c(=O)n2C)cc1 (configuration not stated)	3581	1	-6	-5	-11	?
CC1(C(=O)O)CCCN(C(=O)c2cc3ccccc3s2)C1 (configuration not stated)	3792	i	0	·	-8	-1
O=S1(=O)CC(N2CCCCC2)CN1Cc1cn(Cc2cccc(C(F)(F)F)c2)nn1 (configuration not stated)	6347	·	-2	·	-2	1
COc1cc(/C=C2/N=C(C3CCCCC3)OC2=O)cc(OC)c1OC	20975*	i	?	3	-4	1
O=C(Cc1csc(N2CCOCC2)n1)N/N=C/c1ccc(F)cc1	20712*	i	6	-2	2	7
O=C(Nc1nc(-c2ccc(Cl)cc2)cs1)C1CCCO1 (configuration not stated)	2343	0	1	3	-2	-2
COc1cc(NC(=O)CN(C)S(=O)(=O)c2ccc3c(c2)CCC(=O)N3)cc(OC)c1	4202	0	0	-1	-7	0
O=C(Nc1ccccc1C(=O)O)c1cccc(NC(=O)c2ccccc2Br)c1	4086	-1	-2	3	-7	?
O=C(O)CCCCCN1C(=O)/C(=C\c2ccc(-c3ccc(Cl)cc3)o2)SC1=S	3516	-1	43*	13	22	10
SMILES	Bead autofluor	Vc quorum ag	BoNT A protease	BJeLR lethal	Anthrax LF inh2	BoNT-F LC inh
O=C(CN1CCOCC1)N1CCCc2ccccc21	4574	0	-1	-5	-3	-8
CCOc1ccc(OCC)c(S(=O)(=O)N2CCCCC2C)c1 (configuration not stated)	16721*	12	0	-6	0	-2
Nc1c(C(=O)Nc2ccccc2)sc2nc3c(c(-c4ccco4)c12)CCC3	3453	-6	6	4	0	4
Cc1ccc(C)c(N(C(=O)Cn2nnc(-c3cccs3)n2)C(C(=O)NC2CCCC2)c2ccncc2)c1 (configuration not stated)	24211*	i	-1	9	-4	-4
CC(C)(C)SCCNS(=O)(=O)c1ccc2ccccc2c1	23401*	-2	-2	-4	-4	-5
COc1cccc(-c2cnc3c(NC=O)cc(-c4ccncc4)cn23)c1	3794	1	0	·	-4	1
CC(C)c1ccc(CN2CCC2(C)C(=O)Nc2cccc(Oc3ccccc3)c2)cc1 (configuration not stated)	3991	0	0	·	0	-7
CC(=O)c1ccc(OC2(C)CCN(CCOc3ccc(C)cc3)C2)cc1 (configuration not stated)	3050	i	0	·	-5	-11
COc1ccc(OC)c(C2C(C#N)=C(N)Oc3cc(N)ccc32)c1 (configuration not stated)	6142	-1	1	-10	6	-8
CCOc1ccccc1CNCc1ccc(C(=O)O)cc1	4985	i	-1	-1	-6	-5
N#C/C(=C\c1cccc(Br)c1)C(=O)N1CCCCC1	5298	0	0	-2	-3	2
CSc1nc(C)cc(OCC(=O)n2nc(C)cc2C)n1	23438*	-1	?	7	-5	0
COc1ccccc1NC(=O)c1ccc(-n2cccn2)nc1	22967*	3	0	16	1	-2
COc1ccccc1N(C(=O)c1snc(C(N)=O)c1N)C(C(=O)NCCC(C)C)c1ccco1 (configuration not stated)	18096*	i	4	6	-2	5
CC(C)(C)OC(=O)N1CCc2onc(-c3ccc(N)cc3)c2C1=O	3799	0	0	·	-8	-5
CCC1CCCCN1CCCNC(=O)COc1cc(=O)n(C)c2ccccc12 (configuration not stated)	20141*	6	-1	8	0	-2
COC(=O)c1ccccc1NC(=O)CSc1nnc(-c2cccnc2)n1C	3253	·	0	-8	2	?
Cc1ccc(NC(=O)C2(C)CCN2C(=O)Cc2ccccc2)cc1C (configuration not stated)	3665	0	0	·	5	-10
O=C(NCc1ccco1)c1cccc2c(-c3ccc(F)c(F)c3)coc12	3997	0	-1	·	-10	-5

Screens deposited in PubChem BioAssay by several laboratories.
